# Reference: the supplement of paper PMC6555819
# Tests used:
# Experiment in all cases: PBM binding z-score (relative to random genomic background probes); higher = stronger binding; sequences stand for … in GC…GCGATTGACAGCGTAGAATGAAGG
# [1] = test system: FXR:RXRa (NR concentration 270 nM, RXRa partner concentration 90 nM)
# Method in brief: (§1)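 The probes on custom Agilent 4×180K protein-binding microarrays were double-stranded, with 34-nt variable regions bearing direct-repeat seeds, single-nucleotide variants, half-site ablations and random human genomic background sequences. Incubation lasted 1 h with ligand-free nuclear receptor dimers in PBS pH 7.4, 2% milk, 0.02% Triton X-100, 1 mM DTT, 0.2 mg/mL BSA and 0.4 mg/ml salmon testes DNA. Antibodies against each partner (one per run) detected bound dimers, and fluorescence scans were regression-normalized. Binding z-scores take the random background probes as reference.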
# [2] = test system: LXRa:RXRa (NR concentration 270 nM, RXRa partner concentration 90 nM)
# Method in brief: as §1
# [3] = test system: LXRa homodimer (NR concentration 270 nM)
# Method in brief: as §1
# [4] = test system: LXRb:RXRa (NR concentration 270 nM, RXRa partner concentration 90 nM)
# Method in brief: as §1
# [5] = test system: LXRb homodimer (NR concentration 270 nM)
# Method in brief: as §1
# [6] = test system: PPARa:RXRa (NR concentration 270 nM, RXRa partner concentration 90 nM)
# Method in brief: as §1
# [7] = test system: PPARg:RXRa (NR concentration 180 nM, RXRa partner concentration 90 nM)
# Method in brief: as §1
# [8] = test system: PPARg:RXRa 270nM:90nM, anti-RXR (NR concentration 270 nM, RXRa partner concentration 90 nM)
# Method in brief: as §1
# [9] = test system: PPARg:RXRa 30nM:10nM, anti-RXR (NR concentration 30 nM, RXRa partner concentration 10 nM)
# Method in brief: as §1
# [10] = test system: PPARg:RXRa 90nM:30nM, anti-RXR (NR concentration 90 nM, RXRa partner concentration 30 nM)
# Method in brief: as §1
# [11] = test system: PPARg:RXRa DBDmut IVT, anti-RXR (DBD mutation: RXRa K156A/R161A, NR concentration 270 nM, RXRa partner concentration 90 nM)
# Method in brief: as §1
# [12] = test system: PPARg:RXRa IVT, anti-PPARg (NR concentration 270 nM, RXRa partner concentration 90 nM)
# Method in brief: as §1
# [13] = test system: PPARg DBDmut:RXRa IVT, anti-PPARg (DBD mutation: PPARg1 K132A/R137A, NR concentration 270 nM, RXRa partner concentration 90 nM)
# Method in brief: as §1
# [14] = test system: PPARg DBDmut IVT, anti-PPARg (DBD mutation: PPARg1 K132A/R137A, NR concentration 270 nM)
# Method in brief: as §1
# [15] = test system: PPARg homodimer (NR concentration 180 nM)
# Method in brief: as §1
# [16] = test system: PXR:RXRa (NR concentration 270 nM, RXRa partner concentration 90 nM)
# Method in brief: as §1
# [17] = test system: PXR homodimer (NR concentration 270 nM)
# Method in brief: as §1
# [18] = test system: RARa:RXR (NR concentration 270 nM, RXRa partner concentration 90 nM)
# Method in brief: as §1
# [19] = test system: RARa homodimer (NR concentration 270 nM)
# Method in brief: as §1
# [20] = test system: RARb:RXRa (NR concentration 270 nM, RXRa partner concentration 90 nM)
# Method in brief: as §1
Sequence,PBM binding z-score [1],PBM binding z-score [2],PBM binding z-score [3],PBM binding z-score [4],PBM binding z-score [5],PBM binding z-score [6],PBM binding z-score [7],PBM binding z-score [8],PBM binding z-score [9],PBM binding z-score [10],PBM binding z-score [11],PBM binding z-score [12],PBM binding z-score [13],PBM binding z-score [14],PBM binding z-score [15],PBM binding z-score [16],PBM binding z-score [17],PBM binding z-score [18],PBM binding z-score [19],PBM binding z-score [20]
CGTCCAAGGTCTATGCTAGGTCAGTGAAAGCATT,0.1,5.48,0.995,2.27,-0.26,0.535,-0.39,-0.288,-0.641,-0.388,0.0727,0.505,-1.49,-0.699,0.128,0.421,-0.113,1.03,0.289,1.62
CCTGCTGGGCCATCAGGTCATTGATATCAACGTT,1.15,0.86,0.504,1.18,-0.89,1.73,0.432,1.06,-0.123,0.467,1.27,1.52,-0.402,-0.46,0.175,1.55,0.128,1.83,-0.97,2.02
CCTACTGGGCCATTCAGAGGTCATTGGTCATATG,2.52,4.22,7.04,3.5,0.551,3.65,2.66,3.38,1.1,2.4,3.85,4.26,-0.0478,0.266,1.61,4.57,2.34,4.46,0.727,3.03
TAAACAGGGTCAAAGGCCAGAGTACGAATGTCGA,7.35,5.57,0.675,4.69,1.48,6.49,9.15,8.05,6.91,8.47,3.53,5.43,2.69,2.41,3.24,4.51,0.672,6.19,0.87,4.33
CCTTACGGGTCACTGACAGATTATAGCATTTGGA,5.42,3.4,0.418,3.31,0.248,5.28,4.31,4.42,1.59,3.46,3.42,3.85,0.84,0.266,2.31,3.04,0.241,4.3,1.11,3.93
CCTAGTTGGTCAGGAGGTCACGCACCGGATATGA,4.29,4.22,2.24,3.81,0.661,4.65,4.41,4.64,2.02,3.5,1.74,4.03,0.246,-0.0131,3.74,4.85,1.04,5.52,2.11,4.06
CCTGCTAGGTCATGGGCAGCTAATCTACAGTATG,4.12,2.55,-0.0623,1.29,-0.864,3.72,2.82,3.2,0.94,1.97,4.17,3.73,0.149,-0.33,1.36,1.1,-0.682,2.68,0.607,3.83
GCGACTGGGGCATCAGCAGGTTACCAGAACTTAA,-0.204,-0.156,-0.341,0.413,-1.13,1.04,0.791,0.667,-0.35,0.126,3.48,3.19,-0.703,-1.1,0.612,-0.0392,-0.687,0.483,-0.801,0.987
ATATGTAGGTTAGCGGGTCATTCAGTTTGCGCAT,2.01,2.27,0.947,2.45,0.826,4.33,6.81,5.6,3.1,5.16,7.62,7.02,2.14,1.79,2.58,3.07,5.07,2.89,1.16,2.31
TAGCCTAGGTCAGACCGGGCCAGTATACGCTATA,2.15,1.09,-0.437,0.609,-0.719,1.61,0.828,0.617,-0.277,0.23,0.42,1.13,-0.551,-1.06,0.235,0.913,-0.412,1.14,-1.16,3
CATACTAGGTCACCGGAAGGTCAAAGTCCGCATG,5.94,6.26,5.63,5.54,2.08,5.71,8.32,7.18,4.5,6.47,7.07,8.03,4.35,1.99,7.45,5.88,2.1,7.25,2.75,5.21
CGAACTAGGTCAGAAGAGGACAGTGAAGGATGAT,1.71,1.24,-0.161,0.331,-0.576,3.14,5.79,4.62,2.29,4.02,7.13,7.32,3.38,1.51,1.15,2.5,-0.0219,2.42,0.202,3.05
TCTTGTAGATCAAACAGGTTAAGAAAGCCTGAGT,0.553,0.608,0.121,0.509,-0.073,1.1,-0.134,1.44,2.65,2.3,1.7,0.783,1.28,0.534,-0.369,0.754,0.338,0.849,0.0835,0.288
ATTTCTAGGTAACCAAGTTCAGTGAATGCCGAAC,0.465,0.956,1.1,0.544,0.68,2.16,1.8,1.8,0.773,1.38,5.61,4.97,2.81,3.03,1.16,2.1,1.89,0.832,1.02,1.49
TTACCAAGGTGAGCTGTGGTCGTTGATCCAACTC,0.0539,-0.153,-0.583,-0.347,-1.27,0.301,-0.403,0.0963,-0.507,0.106,1.27,1.57,0.175,0.327,-0.41,0.219,-0.79,-0.0403,-0.989,1.04
TCTTGTAGATCAACAAGAGGTTAAGAAAGATCGA,0.445,2.13,0.311,1.41,-0.334,1.96,0.437,1.19,2.15,1.59,1.35,0.865,0.785,0.787,-0.0436,1.27,0.0734,1.63,-0.225,0.99
AGTAGCAGGCCAAGTTTGGGTCACTCAAACAAAG,0.202,-0.31,-0.37,0.549,-0.802,1.47,-0.0669,0.42,-0.474,-0.201,0.369,1.17,-1.1,-1.36,0.195,0.663,-0.57,1.64,-0.486,1.72
CCTGTTAGGTCATGGTCAGCTAATCTACAGTATG,4.26,2.77,0.732,2.3,0.739,3.71,1.92,2.38,0.613,1.33,3.41,2.86,0.756,1.29,2.12,1.77,0.504,2.9,0.828,4.16
CCGAGTAGCTTATGGGGCATTCAGGCAACGGTGA,-0.494,-0.536,-0.883,-0.715,-1.2,-0.234,-0.0289,-0.512,-0.765,-0.818,0.454,0.117,-1.42,-1.07,-0.422,-0.731,-0.54,-0.568,-0.432,-0.266
CCTAGCAGGTCAATCTGGGTCACTCAAGGCTTGA,5.49,6.27,1.3,4.34,0.627,4.97,4.83,5.3,2.13,4.43,5.78,6.18,1.08,-0.626,2.33,5.31,0.0416,4.45,0.436,3.96
AGTCAAAGTGCACTAGGTAACGTAAGATTCAGCT,-0.308,-0.0298,-0.372,-0.0247,-0.424,1.85,3.36,3.28,1.04,1.89,1.83,3.56,0.58,-0.0287,0.167,0.215,0.189,0.315,-0.372,1.53
CCTATGAGTTGACCATAAGGGCAACCGAAGCTCG,0.925,0.669,-0.0503,0.247,0.184,0.685,0.512,0.342,-0.144,-0.218,-0.0484,0.26,-0.849,-0.386,1.05,1.1,0.421,1.51,0.579,1.72
ATACCACGGTGATCGTGAGGTCGTTGATACTAAC,1.06,0.834,0.899,0.931,-0.0132,0.958,0.3,0.0838,-0.0631,0.19,-0.0691,0.808,0.255,0.824,0.823,1.6,0.891,1.57,0.137,0.885
AGAATGAGGTTAAGATCATGGAAACAGAATACAT,2.01,1.71,-0.0716,1.88,-0.112,3.44,2.5,2.38,0.804,1.82,2.36,2.7,1.78,1.04,0.572,1.24,0.274,1.79,0.586,1.68
TCTGCTAGGTCAACGATGGTCAGCAAATCTGCTA,3.33,2.48,-0.168,1.69,-0.321,3.27,2.79,3.15,2.13,2.56,3.85,4.18,0.827,0.166,0.381,1.47,-0.599,2.12,-0.686,4.26
TCTATTAGTTGAGTAGGGCAACCGAAACAGCGGA,0.117,-0.0688,-0.201,0.0431,0.0555,0.964,0.351,1.65,3.14,2.23,2.19,2.75,0.301,0.883,0.0171,-0.0938,-0.0884,0.248,-0.221,0.507
CCTCGGTGGACAGAAGGTCAGAGCTGTCCGCTTT,1.33,1.62,-0.089,0.847,-0.688,1.75,0.418,2.42,-0.194,1.62,-0.193,0.138,-2.04,-1.69,1.8,1.32,-0.447,1.66,-0.0873,2.56
TGAATGATGTTATAAGATCAGGGAACGTTGCAAA,-0.318,-0.353,-0.0281,-0.083,0.0619,0.0376,0.37,-0.0772,0.598,0.592,-1.12,-0.0889,0.204,0.597,-0.0286,-0.22,-0.193,0.123,0.481,-0.32
CGTCCAAGGTCAATGCTAGGTGAGTGAAAGCATT,5.97,4.36,0.361,3.28,0.445,4.69,3.49,4,0.812,2.99,3.33,3.79,0.0432,-0.14,1.77,3.31,0.668,3.57,0.59,4.9
